Assay [1] is described as follows: blockers of polyQ-driven CASP3 activation – cell-based (AID 1583). The note with it: polyglutamine-induced caspase-3 activation, cell assay; stronger effect = higher value;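 tested at 10 µM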.
Assay [2] can be described thus: yeast 75Q aggregation reduction – 75Q-TubU reporter (AID 1593). The note with it: Yeast 75Q polyglutamine aggregation reporter.
A short description of assay [3]: restoration of touch response, mutant HTT neurons – whole organism, C. elegans mechanosensory neurons, N-terminal huntingtin (AID 1599). The note with it: C. elegans polyQ-huntingtin mechanosensory neurons, stronger effect = higher value.
Assay [4] can be described thus: blockers of cytochrome c efflux from mitochondria – biochemical, purified mitochondria (AID 1603).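 Note: mouse liver mitochondria challenged with calcium chloride; signal normalized to the plate average as 100%.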 The following applies: stronger effect = lower value.
A short description of assay [5]: polyglutamine aggregate formation blockers (AID 1604). The note with it: polyglutamine-induced protein aggregation inhibition assay; stronger effect = higher value; tested at 2.5 µM.
A short description of assay [6]: glutamate transport activators, MN-1 cells, MN-1 cell line (AID 1612).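 Note: tested at 1 µM final; 0% = mean of DMSO vehicle wells on each plate; positive means more glutamate uptake than control and negative means less.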 The note with it: MN-1 motor neuron cells, stronger effect = higher value.
Assay [7] in a line: GFP-Q80 aggregate reduction, neuronal-like cells, cell-based, NGF-treated PC12, GFPQ80 (AID 1614).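 Note: lower means fewer inclusions and 0 means no inclusions at all.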 The note with it: PC12 NGF-treated GFP-polyQ80 inclusion reduction.
Assay [8] is described as follows: 75Q-TubH aggregate inhibition, S. cerevisiae, yeast (AID 1616). The following applies: S. cerevisiae 75Q-TubH polyglutamine aggregation suppression; stronger effect = higher value.
Assay [9] is described as follows: compounds altering circadian rhythm period length – cell-based, LOPAC library, luminescence reporter (AID 2774).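 Note: values are relative to mean of DMSO wells on each plate.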 The note with it: circadian reporter cells, at 7 µM, actives lie on both sides.
Assay [10] can be described thus: P. berghei load reduction in hepatocytes – cell-based, HepG2, luciferase luminescence, HepG2 viability, primary screen (AID 624349; in the data active = parasite load remaining mostly below about 12%, no sharp cut-off; inactive = mostly above about 10%;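 note: 100% = mean of DMSO negative control wells on the same plate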). The note with it: P. berghei liver stage in HepG2, luciferase luminescence, concentration not given here; parasite load remaining: stronger effect = lower value; viability: measured here: HepG2 viability without parasites.
Assay [11] has as its system Hepatitis C virus NS3 helicase. The experiment in a line: blockers of NS3h binding to ssDNA – biochemical, fluorescence polarization, LOPAC1280 library, primary screen (AID 687035; in the data active = inhibition above about 37%). The following applies: Purified HCV NS3 helicase, Cy5-dT15 ssDNA binding fluorescence polarization; stronger effect = higher value; concentration not given here. For orientation: In fluorescence polarisation assays a small probe gives low polarisation when free and higher when bound to something large.

A short description of assay [12]: compounds altering Cy5-DNA-NS3h complex signal – biochemical, LOPAC1280, artefact control for HCV NS3 helicase inhibitor project (AID 687037). The note with it: Cy5-DNA-NS3h complex fluorescence interference counterscreen. (Counterscreens check selectivity or assay interference.)
The target in assay [13] is 6-phosphogluconate dehydrogenase, decarboxylating (Homo sapiens) (UniProt P52209). As to the kind of experiment: inhibition of human phosphogluconate dehydrogenase – biochemical, recombinant enzyme, NADPH absorbance, primary screen (AID 1159550;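 active = at least 20% inhibition of 6-phosphogluconate dehydrogenase activity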). The note with it: recombinant 6PGD, NADPH absorbance 341 nm; at 10 µM; stronger effect = higher value.
Sequence of 6-phosphogluconate dehydrogenase, decarboxylating (Homo sapiens) (P52209 whole entry, looked up): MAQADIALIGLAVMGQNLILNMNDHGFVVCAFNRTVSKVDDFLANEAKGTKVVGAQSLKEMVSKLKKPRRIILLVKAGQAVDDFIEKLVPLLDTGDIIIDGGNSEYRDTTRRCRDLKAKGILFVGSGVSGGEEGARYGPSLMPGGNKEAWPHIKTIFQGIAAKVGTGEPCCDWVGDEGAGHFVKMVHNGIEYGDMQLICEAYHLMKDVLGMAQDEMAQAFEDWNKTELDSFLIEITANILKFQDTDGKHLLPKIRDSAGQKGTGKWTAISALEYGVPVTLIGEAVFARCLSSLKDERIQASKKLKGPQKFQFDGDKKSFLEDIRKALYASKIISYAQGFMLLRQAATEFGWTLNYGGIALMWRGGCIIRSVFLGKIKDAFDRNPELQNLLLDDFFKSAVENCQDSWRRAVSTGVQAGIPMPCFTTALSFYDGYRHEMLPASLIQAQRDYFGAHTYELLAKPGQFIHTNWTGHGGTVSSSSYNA
Assay [14] has as its system Aerobactin synthetase IucA (Klebsiella pneumoniae hvKP1). The experiment in a line: IucA enzyme inhibition, primary screen, biochemical, Spectrum library (AID 1346200).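 Note: 100% = wells without compound and 0% = wells lacking enzyme.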 The note with it: malachite green pyrophosphate, A620, at 8 µM, stronger effect = lower value.
Assay [15] has as its system Aerobactin synthetase IucA (Klebsiella pneumoniae, hypervirulent). As to the kind of experiment: biochemical IucA inhibition screen of LOPAC library by absorbance (AID 1346212).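 Note: 100% = no compound wells and 0% = no enzyme wells.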 The note with it: IucA enzyme assay, absorbance (OD) readout; stronger effect = lower value;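 tested at 8 µM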.
Assay [16] in a line: viability loss with induced miR-34 in A549 – imaging, A549 dox-inducible miR-34, nuclei and caspase counts, primary screen (AID 1347080;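 active = compounds whose cell count with miR-34 switched on is under 0.7 times the count with it off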). The note with it: A549 miR-34 inducible, Hoechst nuclei count, 48 h.
The nature of assay [17]: blockers of cellular phospholipid synthesis – cell-based, LOPAC library, screen 4, primary screen (AID 1347384). The following applies: animal cells, phospholipid biosynthesis inhibition screen; at 10 µM.
Assay [18] has as its target Mitogen-activated protein kinase 7 (Homo sapiens) (UniProt Q13164). The experiment in a line: Gal4-ERK5 driven luciferase induction – cell-based, HTS, primary screen (AID 1508626;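 active = luciferase signal above three times the same-plate solvent-only control wells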;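 note: luciferase driven by Gal4-ERK5 fusion binding five Gal4 sites before minimal TATA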). The following applies: HeLa Gal4-ERK5 transactivation, 18 h, at 5 µM, stronger effect = higher value.
Assay [19] can be described thus: galactose survival enhancers in mitochondrial complex I cybrids – cell-based, galactose medium, ATP luminescence, primary screen (AID 1645843;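 active = z-score of at least 1.8 in each of two replicates, scored against plate mean and spread of sample wells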;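 note: positive z means more ATP and so rescue of galactose-driven cybrid death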). The following applies: complex I mutant cybrid cells, 72 h, stronger effect = higher value.
Assay [20] relates to Aerobactin synthetase IucA (Klebsiella pneumoniae). The experiment in a line: inhibition of K. pneumoniae IucA enzyme – biochemical, Tocris library, absorbance (AID 1345561).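 Note: 100% = enzyme without compound and 0% = no enzyme.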 The following applies: purified IucA enzyme assay, absorbance (OD) read-out; stronger effect = lower value;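 tested at 8 µM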.
Assay [21] can be described thus: viability loss in pontine glioma line – cell-based, SU-DIPG-XVII, MIPE5.0, CellTiter-Glo, qHTS, dose response (AID 1347060; cut-off not given, nearly all actives have AC50 up to about 26 µM). The note with it: CellTiter-Glo ATP luminescence.
Assay [22] can be described thus: viability loss in pontine glioma line – cell-based, JHH-DIPG-1, MIPE4.0, CellTiter-Glo, qHTS, dose response (AID 1347062; cut-off not given, nearly all actives have AC50 up to about 27 µM;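 note: cells exposed to compound for two days before readout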). The note with it: JHH-DIPG-1 viability, CellTiter-Glo ATP luminescence.
The nature of assay [23]: JHH-DIPG-1 glioma cell viability, MIPE5.0 library, CellTiter-Glo luminescence, qHTS (AID 1347067; cut-off not given, nearly all actives have AC50 up to about 26 µM;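 note: cells exposed to compound for 48 hours before readout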). The note with it: JHH-DIPG-1 glioma viability, CellTiter-Glo ATP luminescence.
Assay [24] in a line: growth inhibition of DIPG cells – cell-based, MIPE5.0 library, qHTS (AID 1347068; cut-off not given, nearly all actives have IC50 up to about 30 µM). The following applies: SU-DIPG-XXV viability.
For assay [25], the target named is NAD(+) hydrolase SARM1 (Homo sapiens) (UniProt Q6SZW1). As to the kind of experiment: blocking NAD cleavage by SARM1 SAM-TIR – cell lysate, NAD-Glo luminescence (AID 1508614;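 active = compound whose remaining NAD level is above about 45 nM, limit read from the data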;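 note: higher remaining NAD means stronger inhibition of SARM1 NADase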). The note with it: SAM-TIR HEK293T lysate NADase, at 1 µM, stronger effect = higher value.
Sequence of NAD(+) hydrolase SARM1 (Homo sapiens) (Q6SZW1 whole entry, looked up): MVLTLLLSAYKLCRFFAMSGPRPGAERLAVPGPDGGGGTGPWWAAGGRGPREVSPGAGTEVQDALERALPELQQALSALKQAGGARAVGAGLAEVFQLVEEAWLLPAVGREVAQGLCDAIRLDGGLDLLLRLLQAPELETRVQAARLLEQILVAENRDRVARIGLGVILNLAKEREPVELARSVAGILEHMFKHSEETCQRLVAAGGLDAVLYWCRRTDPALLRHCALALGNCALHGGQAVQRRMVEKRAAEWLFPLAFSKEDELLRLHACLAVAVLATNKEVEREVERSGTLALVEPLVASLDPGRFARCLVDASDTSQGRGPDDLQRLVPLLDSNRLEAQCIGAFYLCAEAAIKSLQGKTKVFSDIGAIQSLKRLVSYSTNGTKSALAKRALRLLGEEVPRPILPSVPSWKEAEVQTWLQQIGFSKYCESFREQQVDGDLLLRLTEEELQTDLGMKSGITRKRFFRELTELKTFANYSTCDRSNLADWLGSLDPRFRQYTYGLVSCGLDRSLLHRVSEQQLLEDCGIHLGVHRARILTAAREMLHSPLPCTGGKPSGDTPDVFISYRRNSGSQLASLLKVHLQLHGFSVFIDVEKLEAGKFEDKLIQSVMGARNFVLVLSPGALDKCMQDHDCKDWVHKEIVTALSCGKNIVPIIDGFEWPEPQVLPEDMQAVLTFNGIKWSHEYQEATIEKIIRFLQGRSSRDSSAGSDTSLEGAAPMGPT
The nature of assay [26]: EMT-state selective cytotoxicity in co-culture – imaging, PC-3E GFP, TEM4-18 mCherry, primary screen (AID 1345086;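 active = compounds killing one labelled cell type while sparing the other, by normalised counts and ratio limits, not self-fluorescent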;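 for all read-outs here: cells exposed to compound for 72 h before imaging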;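 for red/green cell ratio (normalised): normalised mesenchymal count divided by normalised epithelial count so high means epithelial killing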). The note with it: PC-3E GFP / TEM4-18 mCherry co-culture, imaging cell counts, at 1 µM; for red/green cell ratio (normalised): actives lie on both sides.
For assay [27], the target named is ATP-dependent translocase ABCB1 (Homo sapiens) (UniProt P08183). As to the kind of experiment: P-glycoprotein substrate transport blockade – cell-based (AID 377; in the data active = fluorescence slope change above about 50%). The note with it: MDR1-expressing cells, fluorescent substrate accumulation slope; stronger effect = higher value; concentration not given here.
Sequence of ATP-dependent translocase ABCB1 (Homo sapiens) (P08183 whole entry, looked up): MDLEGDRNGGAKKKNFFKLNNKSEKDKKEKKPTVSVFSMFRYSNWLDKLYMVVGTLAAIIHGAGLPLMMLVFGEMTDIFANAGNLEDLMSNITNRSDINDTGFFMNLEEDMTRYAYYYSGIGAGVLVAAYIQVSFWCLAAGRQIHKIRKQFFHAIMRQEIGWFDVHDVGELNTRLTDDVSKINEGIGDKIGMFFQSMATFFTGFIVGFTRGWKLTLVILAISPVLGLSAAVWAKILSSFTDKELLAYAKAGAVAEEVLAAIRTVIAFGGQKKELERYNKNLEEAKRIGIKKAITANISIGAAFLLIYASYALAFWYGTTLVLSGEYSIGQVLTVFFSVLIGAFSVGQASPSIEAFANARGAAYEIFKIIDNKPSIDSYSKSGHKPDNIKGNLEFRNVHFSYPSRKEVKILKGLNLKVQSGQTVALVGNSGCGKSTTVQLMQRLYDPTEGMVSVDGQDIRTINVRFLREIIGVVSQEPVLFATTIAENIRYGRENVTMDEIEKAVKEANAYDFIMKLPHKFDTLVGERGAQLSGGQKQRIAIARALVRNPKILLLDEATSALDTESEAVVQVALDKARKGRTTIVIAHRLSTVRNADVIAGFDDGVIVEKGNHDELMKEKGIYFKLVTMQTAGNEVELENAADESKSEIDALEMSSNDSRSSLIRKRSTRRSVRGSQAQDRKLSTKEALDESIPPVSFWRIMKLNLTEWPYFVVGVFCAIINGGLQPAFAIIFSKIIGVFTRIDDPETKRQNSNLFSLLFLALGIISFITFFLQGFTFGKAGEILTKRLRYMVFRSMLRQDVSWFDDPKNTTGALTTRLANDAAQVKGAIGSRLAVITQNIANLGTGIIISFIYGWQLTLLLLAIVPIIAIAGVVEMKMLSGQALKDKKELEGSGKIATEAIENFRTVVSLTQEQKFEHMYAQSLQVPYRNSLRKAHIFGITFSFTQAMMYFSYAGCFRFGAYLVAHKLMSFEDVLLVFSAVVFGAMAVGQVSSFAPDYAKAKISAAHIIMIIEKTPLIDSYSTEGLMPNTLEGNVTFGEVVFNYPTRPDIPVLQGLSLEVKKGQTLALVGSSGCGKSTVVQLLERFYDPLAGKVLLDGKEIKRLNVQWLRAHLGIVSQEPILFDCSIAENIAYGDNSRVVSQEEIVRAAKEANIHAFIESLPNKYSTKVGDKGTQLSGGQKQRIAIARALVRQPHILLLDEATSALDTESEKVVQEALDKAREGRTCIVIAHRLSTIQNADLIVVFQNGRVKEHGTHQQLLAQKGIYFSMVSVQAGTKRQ
The nature of assay [28]: compounds altering viability of human ES cells (AID 493140).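 Note: cells exposed to compounds for four days before counting.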 The note with it: human embryonic stem cell survival screen; stronger effect = higher value.
Where [29] appears, read: measured here: relative caspase fold change +Dox/-Dox.
[30] abbreviates: measured here: total cells with miR-34 induction, stronger effect = lower value.
Where [31] appears, read: measured here: total cells without miR-34 induction.
Where [32] appears, read: stronger effect = lower value, cell number ratio, induced over uninduced.
The mark [33] stands for this setting: measured here: epithelial PC-3E GFP cell survival.
Setting [34] is: measured here: mesenchymal TEM4-18 mCherry cell survival.

The record followed here is PubChem BioAssay.

Values joined by “and” are separate entries in the source; they are usually repeats but may differ in a detail not shown here. Equal values may be shown once. Inconclusive results are not listed. For some of these results: Results with a measured potency or affinity are listed apart. Active and inactive are the calls of the source. Unless noted, the rule behind the calls is not given here.

By inhibition is commonly meant the relative decrease from the control value, in per cent. Broadly, the viability is a read-out of living cells in per cent, often relative to untreated cells. The remaining activity is the signal under treatment as a percentage of the control signal. One may read the AC50 as the concentration at which the activity in the assay is half-maximal.

Sequence of Mitogen-activated protein kinase 7 (Homo sapiens) (Q13164 whole entry, looked up, the tested form may be a part): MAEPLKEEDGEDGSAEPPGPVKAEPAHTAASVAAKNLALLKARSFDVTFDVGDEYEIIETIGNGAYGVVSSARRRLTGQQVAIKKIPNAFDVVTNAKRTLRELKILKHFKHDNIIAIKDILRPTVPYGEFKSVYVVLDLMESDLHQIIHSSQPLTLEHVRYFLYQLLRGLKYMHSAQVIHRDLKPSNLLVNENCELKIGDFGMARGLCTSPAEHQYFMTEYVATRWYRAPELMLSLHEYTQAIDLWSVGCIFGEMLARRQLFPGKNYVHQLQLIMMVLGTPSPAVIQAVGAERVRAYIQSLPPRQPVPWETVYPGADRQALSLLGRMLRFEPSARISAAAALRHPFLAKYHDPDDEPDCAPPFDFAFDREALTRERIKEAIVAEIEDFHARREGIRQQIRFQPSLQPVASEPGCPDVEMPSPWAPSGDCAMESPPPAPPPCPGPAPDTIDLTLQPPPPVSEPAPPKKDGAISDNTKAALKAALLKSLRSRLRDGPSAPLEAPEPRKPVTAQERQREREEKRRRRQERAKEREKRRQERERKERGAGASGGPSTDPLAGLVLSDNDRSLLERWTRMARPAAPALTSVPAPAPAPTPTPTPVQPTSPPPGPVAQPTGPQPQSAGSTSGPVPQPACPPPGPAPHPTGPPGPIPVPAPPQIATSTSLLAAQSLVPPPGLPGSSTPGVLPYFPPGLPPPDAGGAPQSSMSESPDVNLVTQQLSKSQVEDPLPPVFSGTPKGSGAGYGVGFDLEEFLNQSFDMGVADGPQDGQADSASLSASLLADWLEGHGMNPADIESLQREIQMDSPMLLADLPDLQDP

Turning to `NC(=NCCC[C@H](N)C(=O)O)N[N+](=O)[O-]`, the inhibition in assay [1] is -12.4% and -12.2%; in assay [11], -2% (inactive); in assay [13] it was 3.83% (inactive). Moreover, the score in [2] is 0.79 and 1.25. Moreover, the rescue above control in assay [3] was -0.39 and 5.97. Further, the cytochrome c release ratio in [4] is 0.94 and 0.84. Moreover, in assay [5], the inhibition of aggregation was 34.7% and 12.9%. Also, in assay [6], the glutamate uptake change is 19.3% and -1.48%. For the same compound, in assay [7], the inclusion score came out at 2. The aggregation suppression score in assay [8] was 1.04 and 1.38. Moreover, the period change in assay [9] is 0.04 h (inactive). In addition, the parasite load remaining in assay [10] was 100% (inactive). In addition, the viability in [10] was 68.5%. Further, the fluorescence ratio (interference) in assay [12] was 1 (inactive). The activity remaining in assay [14] is 121% (inactive). Further, in assay [15], the remaining activity was 115% (inactive). The fold change in assay [16] (stronger effect = lower value) is 1.02 (inactive); in assay [16] (setting [29]), 0.79. Also, the cell count turned out to be 10000 in assay [16] (setting [30]) and 9830 in [16] (setting [31]). Further, in assay [17], the compound was classed as inactive. Also, the luciferase signal in assay [18] was 44 AU (inactive). Besides, the z-score in assay [19] was 0.525 (inactive).

Regarding `O=c1cccc2n1CC1CNC[C@H]2C1`, the parasite load remaining in [10] was 134% (inactive). For the same compound, the viability in assay [10] is 104%. Further, the inhibition in assay [13] is -36.3% (inactive). Further, the remaining activity in assay [20] was 96.4% (inactive). For the same compound, the call in assay [21], in [23] and in assay [24] was inactive. For the same compound, the AC50 in [22] was 2640 nM (active). The fold change in assay [16] (setting [32]) was 0.809 (inactive) and 0.946 (inactive); in assay [16] (setting [29]) it was 1.71 and 1.27. The cell count in [16] (setting [30]) was 8130 and 8990; in assay [16] (setting [31]), 10000 and 9510. The remaining NAD in [25] is 10 nM (inactive). Moreover, the luciferase signal in [18] was 60 AU (inactive). The z-score in assay [19] is 1.16 (inactive).

As for `O=C1CCO1`, the values for the inhibition in [1] and in [13] were 12.7% and -4.86% (inactive), respectively. In assay [2], this compound showed a score of 1.2. This compound gave a rescue above control in [3] of 11.7. The cytochrome c release ratio in [4] turned out to be 1.11. In [5], this compound had an inhibition of aggregation of 22.4%. Also, the glutamate uptake change in assay [6] was determined as 5.98%. Also, in assay [7], the inclusion score worked out at 2. This compound also showed an aggregation suppression score in [8] of 1.23. In addition, in assay [10], the parasite load remaining was 165% (inactive) and 39.1% (inactive). In addition, the viability in assay [10] was 91.2% and 89.3%. Besides, in [26], the red/green cell ratio (normalised) is 1.22 (inactive). Besides, the results for the normalised cell number in assay [26] (setting [33]) and in [26] (setting [34]) were 0.9 and 1.09, respectively. The fold change is 0.872 (inactive) in assay [16] (stronger effect = lower value) and 2.98 in assay [16] (setting [29]). Further, the cell count in assay [16] (setting [30]) came to 11800; in [16] (setting [31]), 13500. Further, the remaining NAD in assay [25] is 10 nM (inactive). Further, the luciferase signal in [18] is 100 AU (inactive).

Consider `COc1ccc2c(c1OC)C(=O)O[C@@H]2[C@H]1c2cc3c(cc2CCN1C)OCO3`, for which, in [27], the fluorescence slope change is 159% (active). Further, in assay [28], the survival is 7.17 (inactive). For the same compound, the parasite load remaining in [10] is 124% (inactive) and 81.5% (inactive) and 40.1% (inactive). The viability in assay [10] is 101% and 75.4% and 98.1%. Also, the inhibition in assay [13] is 6.9% (inactive). The red/green cell ratio (normalised) in assay [26] was 1.06 (inactive). Further, the normalised cell number in assay [26] (setting [33]) came out at 1.07; in assay [26] (setting [34]), 1.13. Moreover, the fold change in [16] (stronger effect = lower value) was 0.884 (inactive); in assay [16] (setting [32]), 0.838 (inactive); in assay [16] (setting [29]), 1.51 and 2.25. The cell count in assay [16] (setting [30]) is 8490 and 11200; in assay [16] (setting [31]) it was 10100 and 12700. Moreover, the remaining NAD in assay [25] was 10 nM (inactive). The luciferase signal in assay [18] was 84 AU (inactive).
